Laboratory results as given in PubChem BioAssay (Tox21).
Values joined by “and” are separate entries in the source; they are usually repeats but may differ in a detail not shown here. Equal values may be shown once. Unmarked numbers belong to inactive results. The call rests on the fitted dose curve.

Assay: qHTS assay to identify small molecule agonists of the estrogen related receptor (ERR) signaling pathway from Tox21 library (AID 1224849); further: nearly all actives have a fitted effect of over 15% in size
Details: ERR reporter cell line, ONE-Glo luciferase, 18 h; at 42.5 µM (top of the series)
Excerpt: National Center for Advancing Translational Sciences [NCATS]
NIH Chemical Genomics Center [NCGC]
U.S. Environmental Protection Agency [EPA]
National Institutes of Environmental Health Sciences [NIEHS]
National Toxicology Program [NTP]
Estrogen related receptors (ERRs), the first orphan nuclear receptors discovered, play an important role in the control of cellular energy metabolism. ERRs are required for high-energy production in response to the environmental challenges. ERR-alpha was also identified as an adverse marker for breast cancer progression; ERR-alpha-positive tumors have a poor prognosis. To screen and to identify environmental compounds that perturb the ERR signaling pathways could provide valuable information for potential therapeutic or preventive measures in the treatment of metabolic disease. For identifying ERR agonists, ERR cell line (provided by NTP) has been used to screen Tox21 10K library.
The ERR cells were dispensed at 2,000 cells/5 ul/well in 1536-well white plates using a Multidrop dispenser. After the assay plates were incubated at a 37 C/5% CO2 incubator for 6 hours, 23 nL of compounds dissolved in DMSO, positive and negative controls or DMSO only was transferred to the assay plate by a pin tool. The plates were incubated at 37 C for 18 hours. 4 ul/well of One-Glo reagent was added into the assay plates using a Flying Reagent Dispenser. After 30-minute incubation at room temperature, the luminescence intensity in the plates was measured using a ViewLux plate reader.
On the % scale 0 is the no-effect control and ±100 the full control effect.

Row | SMILES | activity change, positive = activation
1 | CN(C)c1ccc2nc3ccc(=[N+](C)C)cc-3sc2c1 | -59.7% and -55.3%
2 | NC(N)=NC(=O)Cc1c(Cl)cccc1Cl | -1.99%
3 | COc1ccc(CCN2CCC(Nc3nc4ccccc4n3Cc3ccc(F)cc3)CC2)cc1 | -69.8%
4 | COC(=O)[C@H]1[C@H]2C[C@@H]3c4[nH]c5cc(OC)ccc5c4CCN3C[C@H]2C[C@@H](OC(=O)c2cc(OC)c(OC)c(OC)c2)[C@@H]1OC | -35.9%
5 | C#CC(C)(CC)OC(=O)c1ccccc1C(=O)O (stereo not given) | 0.513%
6 | CC(C(O)c1ccc(O)cc1)N1CCC(Cc2ccccc2)CC1 (stereo not given) | -0.85%
7 | CCC(C)(Oc1ccc(C2(c3ccc(OC(C)(CC)C(=O)O)cc3)CCCCC2)cc1)C(=O)O (stereo not given) | 9.22%
8 | CC(C)C(=O)c1c(C(C)C)nn2ccccc12 | -9.6%
9 | Oc1c(Cl)cc(Cl)c(Cl)c1Cc1c(O)c(Cl)cc(Cl)c1Cl | -49.7%
10 | CC[C@]1(O)C[C@@H]2CN(CCc3c([nH]c4ccccc34)[C@@](C(=O)OC)(c3cc4c(cc3OC)N(C)[C@H]3[C@@](O)(C(=O)OC)[C@H](OC(C)=O)[C@]5(CC)C=CCN6CC[C@]43[C@@H]65)C2)C1 | -22% and -33.9%
11 | Cc1ccc(-c2cc(C(F)(F)F)nn2-c2ccc(S(N)(=O)=O)cc2)cc1 | -20.4%
12 | CC(C)(C)NCC(O)COc1ccccc1OCC1CCCO1 (stereo not given) | 4.72%
13 | CCCCCC(=O)O[C@]1(C(C)=O)CC[C@H]2[C@@H]3CCC4=CC(=O)CC[C@]4(C)[C@H]3CC[C@@]21C | -35.8%
14 | NC(N)=Nc1nc(CSCC/C(N)=N/S(N)(=O)=O)cs1 | 8.96%
15 | CCN(CC)C(=S)SSC(=S)N(CC)CC | -68.2%
16 | O=C1CC2(CCCC2)CC(=O)N1CCCCN1CCN(c2ncccn2)CC1 | -12.4%
17 | Oc1c(Cl)cc(Cl)cc1Sc1cc(Cl)cc(Cl)c1O | -52.3%

Same assay, conditions: ERR reporter cell line, ONE-Glo luciferase, 18 h; at 92.4 µM (top of the series)

Row | SMILES | activity change, positive = activation
18 | c1cc(C(c2ccc(OCC3CO3)cc2)C(c2ccc(OCC3CO3)cc2)c2ccc(OCC3CO3)cc2)ccc1OCC1CO1 (stereo not given) | -18.6% and 0.394%
19 | CN(C)c1ccc2nc3ccc(=[N+](C)C)cc-3sc2c1 | -71.3%
20 | OCCN1CCNCC1 | 9.65% and -11.4%
21 | COc1ccc(CCN2CCC(Nc3nc4ccccc4n3Cc3ccc(F)cc3)CC2)cc1 | -76.4%
22 | Cc1cccc(O)c1C | 0.54% and 10.2%
23 | CCCCOCCOC(=O)c1ccccc1C(=O)OCCOCCCC | -34.9% and -38.2%
24 | COC(=O)[C@H]1[C@H]2C[C@@H]3c4[nH]c5cc(OC)ccc5c4CCN3C[C@H]2C[C@@H](OC(=O)c2cc(OC)c(OC)c(OC)c2)[C@@H]1OC | -60.3% and -57.9%
25 | CC(=O)CC(=O)Nc1ccc2[nH]c(=O)[nH]c2c1 | 4.73%
26 | CCn1c2ccccc2c2cc(N)ccc21 | -48% and -30.3% and -32.3%
27 | CCCCCCC(O)CCCCCCCCCCC(=O)O (stereo not given) | -9.99% and -15.5%
28 | Cc1cc(C2(c3cc(C)c(O)cc3C)OS(=O)(=O)c3ccccc32)c(C)cc1O | -48.1% and -15.2%
29 | Oc1c(Cl)cc(Cl)c(Cl)c1Cc1c(O)c(Cl)cc(Cl)c1Cl | -37.2% and -60.8%
30 | Cc1ccc(-c2cc(C(F)(F)F)nn2-c2ccc(S(N)(=O)=O)cc2)cc1 | -66.1% and -48.6%
31 | O=Cc1ccc(Cl)cc1 | -1.47%
32 | CCCCCC(=O)O[C@]1(C(C)=O)CC[C@H]2[C@@H]3CCC4=CC(=O)CC[C@]4(C)[C@H]3CC[C@@]21C | -61%
33 | C=C(C)C1CC=C(C)C(OC(C)=O)C1 (stereo not given) | 2.18% and 0.969%
34 | NC(N)=Nc1nc(CSCC/C(N)=N/S(N)(=O)=O)cs1 | 4.57%
35 | CC(=O)CC(C)=O | 3.5%
36 | CC1=C(C=O)C(C)(C)CC=C1 | 0.302%
37 | CCN(CC)C(=S)SSC(=S)N(CC)CC | -75.7% and -76.4%
38 | O=C1CC2(CCCC2)CC(=O)N1CCCCN1CCN(c2ncccn2)CC1 | -47%
39 | [Cl][In]([Cl])[Cl] | -22.9% and -30%
40 | Oc1c(Cl)cc(Cl)cc1Sc1cc(Cl)cc(Cl)c1O | -60.8% and -52.2% and -57.2%
